SENP8 block-1 = SENP8 (human) protease inhibition; recombinant SENP8, Nedd8 substrate fluorescence; AID 602440; hit rate 0.64% among 360,000; inhibition, % at 20 µM; in the data active = inhibition mostly above about 40%, no sharp cut-off; inactive = mostly below about 27%
Target sequence (Q96LD8 whole entry, looked up): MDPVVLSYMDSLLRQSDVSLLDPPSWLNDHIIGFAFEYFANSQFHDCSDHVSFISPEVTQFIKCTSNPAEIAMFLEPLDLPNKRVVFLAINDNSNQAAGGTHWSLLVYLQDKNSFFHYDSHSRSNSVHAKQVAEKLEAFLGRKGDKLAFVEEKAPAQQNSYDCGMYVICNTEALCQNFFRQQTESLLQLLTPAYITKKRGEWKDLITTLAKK
PPC-1+TRAIL kill = kills PPC-1 cancer cells in the presence of TRAIL | cell killing (% activity), % at 4 µM or 5 µM | PPC-1 cells + TRAIL, ATPLite viability luminescence | AID 1443 | hit rate 0.41% among 220,000;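 active = cell killing above 50% in the first pass at 4 µM, then a duplicate retest at 5 µM averaging 50% or more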
SENP6 block = blocks the human protease SENP6. Recombinant SENP6 catalytic domain, aminoluciferin luminescence. inhibition, % at 10 µM. hit rate 1.8% among 330,000. AID 2599;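 active = inhibition above about 50% at the single tested dose, limit read from the data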
Target sequence (Q9GZR1 628-1112 limits assumed): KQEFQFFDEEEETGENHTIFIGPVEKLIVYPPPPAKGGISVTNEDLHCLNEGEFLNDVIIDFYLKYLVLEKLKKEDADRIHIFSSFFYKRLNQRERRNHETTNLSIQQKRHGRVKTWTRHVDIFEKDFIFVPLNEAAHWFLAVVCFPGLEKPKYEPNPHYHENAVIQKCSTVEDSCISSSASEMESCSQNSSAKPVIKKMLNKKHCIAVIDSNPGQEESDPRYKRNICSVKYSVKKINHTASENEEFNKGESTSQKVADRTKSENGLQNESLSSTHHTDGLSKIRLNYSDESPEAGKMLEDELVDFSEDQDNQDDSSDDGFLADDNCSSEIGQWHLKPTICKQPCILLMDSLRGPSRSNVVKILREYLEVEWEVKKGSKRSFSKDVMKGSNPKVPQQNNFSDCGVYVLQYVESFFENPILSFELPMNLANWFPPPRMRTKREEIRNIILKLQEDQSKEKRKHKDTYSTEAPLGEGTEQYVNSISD
SENP7 block = SENP7 protease inhibition | Q9BQF6 | recombinant SENP7, Z-RLRGG-aminoluciferin luminescence, 40 min | inhibition, % at 5 µM | hit rate 1.5% among 330,000 | AID 434973;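 active = inhibition above about 50% at the single test dose, limit read from the data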
SENP8 block-2 = inhibitors of human SENP8 protease; Q96LD8; purified SENP8, Z-RLRGG-aminoluciferin cleavage, luminescence; inhibition, % at 10 µM; hit rate 1.2% among 330,000; AID 2540; in the data active = inhibition above about 50%
C8 TRAIL sens = caspase-8 TRAIL sensitization; NB7+C8 cells + TRAIL, ATPlite viability luminescence; inhibition (viability loss, TRAIL sensitization), % at 10 µM; hit rate 1% among 360,000; AID 624354;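 active = compounds causing at least 50% loss of cell viability in the single-dose screen, relative to plate controls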
Each line names hits and unclear results; the compound was inactive in the other large screens. Most compounds without a hit are left out; they make up all but 3% or so of the library.

CCc1ccc(Nc2n[n+](-c3ccccc3)c(-c3ccc(N(CC)CC)cc3)s2)cc1	C8 TRAIL sens 53 (no result: PPC-1+TRAIL kill)
CN(C)Cc1cc(O)c(CN(C)C)cc1O	SENP8 block-1 55
CC1NC(=O)c2cccnc2-n2c1nc1cc(F)c(F)cc1c2=O (configuration not stated)	none (no result: PPC-1+TRAIL kill, SENP6 block, SENP7 block, SENP8 block-2)
Cc1ccc(-c2cnc(-c3ccncc3)o2)cc1	none
O=C(OCc1ccccc1)c1ccc(NCc2cc(O)ccc2O)cc1	C8 TRAIL sens 90 (no result: PPC-1+TRAIL kill, SENP6 block, SENP7 block, SENP8 block-2)
c1ccc(CNc2nc(NCC3CC3)nc3cc(-c4ccccc4)sc23)cc1	C8 TRAIL sens 55 (no result: PPC-1+TRAIL kill, SENP6 block, SENP7 block, SENP8 block-2)
C/C(=N\Nc1ccc(C(=O)c2c(C)cc3ccccn23)cc1[N+](=O)[O-])c1ccc(O)cc1	SENP8 block-1 62
O=C1/C(=C\c2ccc(Br)o2)Cc2ccccc21	SENP6 block 72.8
Cc1cnc(NC(=O)c2c(O)c3cccc4c3n(c2=O)CCC4)s1	none (no result: SENP8 block-1, SENP6 block, SENP7 block, SENP8 block-2, C8 TRAIL sens)
O=C(CCNS(=O)(=O)c1ccc(Br)cc1)NCc1ccco1	none (no result: PPC-1+TRAIL kill)
O=C(Cc1ccc(Cl)cc1)Nc1ncc([N+](=O)[O-])s1	none (no result: SENP6 block, SENP7 block, SENP8 block-2)
O=C(Nc1cccc([N+](=O)[O-])c1)c1ccc(CSc2ccccc2)cc1	none
COc1ccccc1-c1cc(C(=O)NC2CCN(C)CC2)c2ccc(Cl)c(C)c2n1	C8 TRAIL sens 70 (no result: PPC-1+TRAIL kill)
O=C(O)c1ccc(CN2C(=O)c3cccc4c([N+](=O)[O-])ccc(c34)C2=O)cc1	C8 TRAIL sens 57.7 (no result: PPC-1+TRAIL kill, SENP6 block, SENP7 block, SENP8 block-2)
Cc1c(N/N=C(\C#N)C(=O)c2ccccc2)c(=O)n(-c2ccccc2)n1C	SENP8 block-1 40.1 (no result: SENP6 block, SENP7 block, SENP8 block-2)
Cc1ccc2sc(N(CCCN(C)C)C(=O)c3ccc(S(=O)(=O)N(C)C)cc3)nc2c1C	none
COc1cc(SC)ccc1C(=O)NC(C)C	none
COCCCNc1ccn2nc(-c3ccccc3)cc2n1	C8 TRAIL sens 53 (no result: PPC-1+TRAIL kill, SENP6 block, SENP7 block, SENP8 block-2)
NS(=O)(=O)c1ccc(N/C=C/C(=O)c2ccc(Br)cc2)cc1	none
N#CN1CCC(NS(=O)(=O)c2ccc(C(F)(F)F)cc2)C1 (configuration not stated)	none (no result: PPC-1+TRAIL kill)
O=[N+]([O-])c1cc(CN2CCN(c3ccccc3)CC2)c(O)c2ncccc12	SENP8 block-1 48.0
O=C1CN(C(=O)Cn2ncc(Cl)c(Cl)c2=O)c2ccccc2N1	C8 TRAIL sens 94 (no result: SENP6 block, SENP7 block, SENP8 block-2)
Oc1ccc(N=Nc2cccc(C(F)(F)F)c2)cc1C=Nc1ccc(N2CCOCC2)cc1	SENP8 block-1 35.6, SENP6 block 65.9
O=C(Nc1ccc2oc(-c3ccccc3F)nc2c1)c1ncn[nH]1	SENP6 block 82, SENP7 block 81, SENP8 block-2 51
CN1CC(=O)N2C(c3ccc(Cl)cc3)c3[nH]c4ccccc4c3C[C@H]2C1=O (some centres not stated)	C8 TRAIL sens 54.7 (no result: PPC-1+TRAIL kill)
CC(C)CC1c2[nH]c3ccccc3c2CCN1CCCn1cccn1 (configuration not stated)	none
O=C(COC(=O)c1n[nH]c(=O)c2ccccc12)Nc1ccccc1	none (no result: PPC-1+TRAIL kill)
O=C(Nc1ccc([N+](=O)[O-])cc1Cl)c1cc(Cl)ccc1O	SENP6 block 98.9, SENP7 block 99.6, SENP8 block-2 97.6, C8 TRAIL sens 80.3 (no result: PPC-1+TRAIL kill)
COc1ccc(C)cc1NC(=O)COC(=O)c1ccc2c(c1)OCO2	none (no result: PPC-1+TRAIL kill)
COC(=O)c1ccc(-c2ccc(/C=N/N3C(=O)C4C5C=CC(C6CC56)C4C3=O)o2)cc1 (configuration not stated)	PPC-1+TRAIL kill 54.7
CCc1ccccc1C1C(=O)c2ccccc2C1=O	C8 TRAIL sens 48 (no result: PPC-1+TRAIL kill)
Cc1cc(=O)[nH]c2nnc(-c3ccc(Br)cc3)n12	C8 TRAIL sens 73 (no result: PPC-1+TRAIL kill)
CCc1nc(N)nc(N)c1-c1ccc(NCCN)c([N+](=O)[O-])c1	C8 TRAIL sens 79 (no result: PPC-1+TRAIL kill, SENP6 block, SENP7 block, SENP8 block-2)
CC(C)/C=C/C(=O)N1CCCC(N2CCN(c3ccccc3F)CC2)C1 (configuration not stated)	none (no result: PPC-1+TRAIL kill)
COc1cccc2cc(-c3ccnc(N)n3)oc12	SENP7 block 53
Cc1nn(C)c(C)c1/C=N/NC(=O)C(C)(C)Oc1ccc(Cl)cc1	none
COc1ccc(CC(=O)NNC(=S)NCC2CC2)cc1OC	none
COc1cc(NC(=O)c2ccccc2-n2cnnn2)cc(OC)c1	none (no result: PPC-1+TRAIL kill)
COc1ccc(C(c2nnnn2Cc2ccccc2)N2CCN(c3nc4ccccc4s3)CC2)cc1 (configuration not stated)	none
CC(=O)N1CCOC12CCN(Cc1ccccc1)CC2	none (no result: PPC-1+TRAIL kill, SENP6 block, SENP7 block, SENP8 block-2)
Cc1ccc(-c2csc(NC(=O)CSc3nnc4c(n3)[nH]c3ccccc34)n2)cc1	C8 TRAIL sens 52 (no result: SENP6 block, SENP7 block, SENP8 block-2)
Cc1ccnc(NS(=O)(=O)c2ccc(NS(=O)(=O)c3cc(Cl)ccc3Cl)cc2)n1	none (no result: PPC-1+TRAIL kill)
CN1CCC(N2CCN(C3CN(C4CCCCC4)S(=O)(=O)C3)CC2)CC1 (configuration not stated)	none (no result: PPC-1+TRAIL kill, SENP6 block, SENP7 block, SENP8 block-2)
CCC(=Nc1ccc(N)cc1)C1=C(O)C(C(=O)OC)C(C)(C)CC1=O (configuration not stated)	SENP8 block-1 70.4
C=CCOc1ccccc1CN(C(=O)CCl)c1ccc2c(c1)OCO2	C8 TRAIL sens 95.8 (no result: PPC-1+TRAIL kill)
COc1ccc(CN2C(=O)CCC2(C)c2nnnn2-c2ccc3c(c2)OCCO3)cc1OC (configuration not stated)	none (no result: PPC-1+TRAIL kill, SENP6 block, SENP7 block, SENP8 block-2)
CC(C)(C)C(=O)NC(=S)Nc1ccc(S(=O)(=O)Nc2nccs2)cc1	none
CCCCCCCNC(=O)C1(CC2CC(c3ccc(Cl)cc3)=NO2)CCNCC1 (configuration not stated)	C8 TRAIL sens 71 (no result: PPC-1+TRAIL kill)
COc1cc(/C=C2/C(=O)NN(c3cccc(C)c3)C2=O)cc([N+](=O)[O-])c1O	SENP8 block-1 48
O=C(Nc1ccc(Cl)cn1)Nc1ccc(Cl)cn1	none
CCOC(=O)c1c(C)sc2c1N(C(=O)CCl)c1cc(Cl)ccc1S2	C8 TRAIL sens 55
NC(=O)C1CCN(CC(=O)Nc2cccc(C(=O)Nc3cccc(C(F)(F)F)c3)c2)CC1	none
Nc1nc(N)c(N=Nc2ccccc2)c(=O)[nH]1	C8 TRAIL sens 64 (no result: PPC-1+TRAIL kill, SENP6 block, SENP7 block, SENP8 block-2)
O=C(c1ccc([N+](=O)[O-])cc1[N+](=O)[O-])N1CCc2ccccc21	none (no result: PPC-1+TRAIL kill)
Oc1ccc(NCc2ccccc2OCc2ccccc2)cc1	SENP8 block-1 62
COC1=CC(=O)c2ccccc2C1=O	SENP6 block 55.8, SENP8 block-2 51.4, C8 TRAIL sens 88.1 (no result: PPC-1+TRAIL kill)
CC1(C(=O)NCc2ccccc2)CN(S(C)(=O)=O)CC(=O)N1CCCn1ccnc1 (configuration not stated)	none (no result: PPC-1+TRAIL kill, SENP6 block, SENP7 block, SENP8 block-2)
O=CC(=Cc1ccccc1)c1ccccc1	none (no result: PPC-1+TRAIL kill, SENP6 block, SENP7 block, SENP8 block-2)
O=C1c2ccccc2-c2nc3ccccc3n21	none
COc1ccc(C(=O)Nc2nnc(SCC(=O)NC3CC3)s2)cc1	C8 TRAIL sens 78 (no result: PPC-1+TRAIL kill)
CC(=O)Nc1ccc(NC(=O)c2nc(S(=O)(=O)Cc3cccc(C)c3)ncc2Cl)cc1	C8 TRAIL sens 90 (no result: PPC-1+TRAIL kill)
Cc1ccc(CCNC(=O)c2coc3nc4ccccc4nc23)cc1	none
Nc1cc(Cl)ccc1CN1C(=O)c2ccccc2C1=O	none (no result: PPC-1+TRAIL kill, SENP6 block, SENP7 block, SENP8 block-2)
COCCNC(=O)C(=O)NCC1OCCCN1S(=O)(=O)c1cccs1 (configuration not stated)	none
C=CCN1C=C2C(=O)C(C)(OC(=O)c3cccs3)C(=O)C=C2C=C1CCCC(=O)OC (configuration not stated)	none
c1ccc2c(c1)CCN(c1nc3cc4c(cc3s1)OCO4)C2	SENP6 block 88, SENP7 block 96, SENP8 block-2 94

Screening data (PubChem BioAssay)
